# Assay results taken from the supplement of paper PMC7556523.
# Unmarked numbers belong to inactive results.
# Tested on: Sporothrix brasiliensis CBS 133006
# Experiment: growth inhibition relative to untreated control; higher = more growth inhibition (more antifungal activity), active = 80 or more; extreme values may be limits of the assay
# Conditions: 1 µM; 48 h
# Outline: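 Before testing, the reference isolates were kept in brain heart infusion broth with 2% glucose at 36°C for 7 days to give yeast-form cells. These cells, at 1 x 10^5 CFU/ml, received library compounds at a final 1 μM and were held 48 h at 35°C in 5% CO2. Growth was checked by eye under an inverted light microscope and quantified spectrophotometrically in quadruplicate, and the value is percent growth inhibition versus untreated cells.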
row,Compound,growth inhibition
1,COc1ccc2nc(C)cc(OCC(=O)Nc3ccccc3OC)c2c1,6%
2,CC1=Nc2ccc(Cl)cc2C(c2ccccc2)N1CCNC(=O)CN(C)C (stereo not given),22.8%
3,FC(F)(F)c1cnc(Sc2nnc(-c3ccncc3)o2)c(Cl)c1,3.5%
4,COC(=O)c1c(NC(=O)c2cc3ccccc3oc2=O)sc2c1CCN(Cc1ccccc1)C2,8.75%
5,Clc1ccc(CCNc2cc(-c3ccccc3)nc3ncnn23)cc1,9.75%
6,CCc1nc2ccccc2n1CC(O)COc1cc(C)ccc1Cl (stereo not given),1.25%
7,CCC(Sc1nc2ccccc2o1)C(=O)Nc1nnc(C)s1 (stereo not given),16%
8,O=C(OCc1ccccc1)N1CCC(c2cc(-c3ccncc3)c(-c3ccc(F)cc3)[nH]2)CC1,5.25%
9,CO[C@H]1/C=C\O[C@@]2(C)Oc3c(C)c(O)c4c(O)c(/c(=C/NN5CCN(C)CC5)c(O)c4c3C2=O)=N\C(=O)/C(C)=C\C=C/[C@H](C)[C@H](O)[C@@H](C)[C@@H](O)[C@@H](C)[C@H](OC(C)=O)[C@@H]1C,3%
10,c1cncc(NCc2ccc(-c3cc4ccncc4cc3OC3CCNCC3)s2)c1,20.8%
11,CCCn1c(NC(=O)c2ccc3ccccc3n2)nc2ccccc21,3.5%
12,CCN(CC)C(=O)N1CCN(C)CC1,4%
13,COc1cccc(OCC(=O)c2ccc(Br)cc2)c1,16%
14,Cc1nnc(NC(=O)c2cn(-c3ccccc3)nc2-c2ccccc2C)o1,1.5%
15,Clc1ccc(Cl)c(CO[C@H]2CCCC[C@@H]2n2ccnc2)c1,18%
